Data from PubChem BioAssay (NCI).
Several values for one entry are separate records, joined by “and”; a condition that tells them apart may be missing. Equal entries are not always repeated. The panel holds about 83,000 compounds, 20% with a hit somewhere; the sample as a whole holds those more often.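 Method: cells in 96-well plates; compound added at one concentration; 48 h incubation; percent growth measured; values under 10 scored active.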 Activity calls are given as the source filed them.

What was measured:
Assay in all cases: NCI-60 one-dose screen, 48 h (100 = growth as untreated, 0 = no growth, -100 = all killed)
NCI-H23 lung = tested on: NCI-H23 lung
NCI-H226 lung = tested on: NCI-H226 lung
NCI-H322M lung = conditions: 10 µM unless noted
HOP-62 NSCLC = tested on: HOP-62 NSCLC
NCI-H460 lung = tested on: NCI-H460 lung
HOP-92 NSCLC = tested on: HOP-92 NSCLC
NCI-H522 lung = tested on: NCI-H522 lung
A549/ATCC NSCLC = tested on: A549/ATCC NSCLC
786-0 renal = tested on: 786-0 renal
COLO 205 colon = tested on: COLO 205 colon
DU-145 prostate = tested on: DU-145 prostate
K-562 leukemia = tested on: K-562 leukemia
MALME-3M melanoma = tested on: MALME-3M melanoma
MDA-MB-231 breast = tested on: MDA-MB-231 breast
RXF 393 renal = tested on: RXF 393 renal
SF-268 CNS = tested on: SF-268 CNS
SF-295 CNS = tested on: SF-295 CNS
SF-539 CNS = tested on: SF-539 CNS
UACC-257 melanoma = tested on: UACC-257 melanoma
M14 melanoma = tested on: M14 melanoma

Measured: growth

CC(=O)/C=C/c1ccc(OCc2ccc(C(C)(C)C)cc2)cc1
active: HOP-92 NSCLC; 100 µM -14.7% | NCI-H522 lung; 100 µM -8.78% | COLO 205 colon; 100 µM -65.6% | MDA-MB-231 breast; 100 µM -39.2% | RXF 393 renal; 100 µM 1.8% | UACC-257 melanoma; 100 µM 2.75%
inactive: NCI-H23 lung; 10 µM 52.5% | NCI-H23 lung; 100 µM 31.7% | NCI-H226 lung; 10 µM 77.5% | NCI-H226 lung; 100 µM 38.3% | NCI-H322M lung 19.4% [100 µM] | HOP-62 NSCLC; 10 µM 88% | HOP-62 NSCLC; 100 µM 26.8% | NCI-H460 lung; 10 µM 84.4% | NCI-H460 lung; 100 µM 24.6% | HOP-92 NSCLC; 10 µM 89.5% | NCI-H522 lung; 10 µM 76.1% | A549/ATCC NSCLC; 10 µM 80.3% | A549/ATCC NSCLC; 100 µM 41.8% | 786-0 renal; 10 µM 91.9% | 786-0 renal; 100 µM 20.7% | COLO 205 colon; 10 µM 78.6% | DU-145 prostate; 10 µM 89% | DU-145 prostate; 100 µM 61% | K-562 leukemia; 10 µM 39.1% | K-562 leukemia; 100 µM 13.4% | MALME-3M melanoma; 10 µM 86.4% | MALME-3M melanoma; 100 µM 29% | MDA-MB-231 breast; 10 µM 84.2% | RXF 393 renal; 10 µM 94.6% | SF-268 CNS; 10 µM 94.2% | SF-268 CNS; 100 µM 42.3% | SF-295 CNS; 10 µM 69.6% | SF-295 CNS; 100 µM 27.2% | SF-539 CNS; 10 µM 78.4% | SF-539 CNS; 100 µM 34.1% | UACC-257 melanoma; 10 µM 70.6% | M14 melanoma; 10 µM 67% | M14 melanoma; 100 µM 10.5%

CCN(CC)CCOc1ccc(/C(=C(\Cl)c2ccccc2)c2ccccc2)cc1
active: NCI-H460 lung; 10 µM unless noted 5.92% | COLO 205 colon; 10 µM unless noted -74.8% and -60.4% | MALME-3M melanoma; 10 µM unless noted -18.7% | RXF 393 renal; 10 µM unless noted -58.3% and -26.6% | SF-295 CNS; 10 µM unless noted -23.1%
-2.92% (active) and 28% (inactive): K-562 leukemia; 10 µM unless noted
-5.76% (active) and 29.9% (inactive): SF-539 CNS; 10 µM unless noted
-65.1% (active) and 87.8% (inactive): 786-0 renal; 10 µM unless noted
-36.2% (active) and 43.3% (inactive): M14 melanoma; 10 µM unless noted
-57.9% (active) and 45.8% (inactive): UACC-257 melanoma; 10 µM unless noted
inactive: NCI-H23 lung; 10 µM unless noted 61.2% and 81.6% | NCI-H226 lung; 10 µM unless noted 27.6% and 49.4% | NCI-H322M lung 74.8% | HOP-92 NSCLC; 10 µM unless noted 30.6% and 83.7% | NCI-H522 lung; 10 µM unless noted 43.9% and 98.7% | A549/ATCC NSCLC; 10 µM unless noted 84.8% | DU-145 prostate; 10 µM unless noted 74.6% and 103% | SF-268 CNS; 10 µM unless noted 62.8% and 103%
1.62% (active) and 26.1% (inactive): MDA-MB-231 breast; 10 µM unless noted
-40% (active) and 61.3% (inactive): HOP-62 NSCLC; 10 µM unless noted

CCN(CC)/C([O-])=c1\cccc\c1=C1\N=C(c2ccccc2)N=C1[n+]1ccc(-c2ccccc2)cc1
inactive: NCI-H23 lung; 10 µM unless noted 103% | NCI-H226 lung; 10 µM unless noted 94.4% | NCI-H322M lung 100% | HOP-62 NSCLC; 10 µM unless noted 97.1% | NCI-H460 lung; 10 µM unless noted 103% | HOP-92 NSCLC; 10 µM unless noted 86.7% | NCI-H522 lung; 10 µM unless noted 21% | A549/ATCC NSCLC; 10 µM unless noted 97.9% | 786-0 renal; 10 µM unless noted 94.2% | COLO 205 colon; 10 µM unless noted 108% | DU-145 prostate; 10 µM unless noted 102% | K-562 leukemia; 10 µM unless noted 96.7% | MALME-3M melanoma; 10 µM unless noted 92.7% | MDA-MB-231 breast; 10 µM unless noted 100% | RXF 393 renal; 10 µM unless noted 104% | SF-268 CNS; 10 µM unless noted 102% | SF-295 CNS; 10 µM unless noted 100% | SF-539 CNS; 10 µM unless noted 89.1% | UACC-257 melanoma; 10 µM unless noted 92.9% | M14 melanoma; 10 µM unless noted 89.6%

O=C(/C=C/c1cccc(Oc2ccc(Cl)cc2)c1)c1ccccc1
inactive: NCI-H23 lung; 10 µM 90.8% | NCI-H226 lung; 10 µM 104% | HOP-62 NSCLC; 10 µM 98.5% | NCI-H460 lung; 10 µM 97.3% | HOP-92 NSCLC; 10 µM 111% | NCI-H522 lung; 10 µM 89.2% | A549/ATCC NSCLC; 10 µM 96.2% | 786-0 renal; 10 µM 91.3% | COLO 205 colon; 10 µM 104% | DU-145 prostate; 10 µM 95.3% | K-562 leukemia; 10 µM 31.6% | MALME-3M melanoma; 10 µM 102% | MDA-MB-231 breast; 10 µM 113% | RXF 393 renal; 10 µM 101% | SF-268 CNS; 10 µM 101% | SF-295 CNS; 10 µM 94.9% | SF-539 CNS; 10 µM 99.8% | UACC-257 melanoma; 10 µM 101% | M14 melanoma; 10 µM 89.5%
active: NCI-H23 lung; 100 µM -57.9% | NCI-H226 lung; 100 µM -63.2% | NCI-H322M lung -73% [100 µM] | HOP-62 NSCLC; 100 µM -80.5% | NCI-H460 lung; 100 µM -76.6% | HOP-92 NSCLC; 100 µM -90.7% | NCI-H522 lung; 100 µM -64.6% | A549/ATCC NSCLC; 100 µM -75.7% | 786-0 renal; 100 µM -88.9% | COLO 205 colon; 100 µM -71% | DU-145 prostate; 100 µM -98.4% | K-562 leukemia; 100 µM -29% | MALME-3M melanoma; 100 µM -85.2% | MDA-MB-231 breast; 100 µM -61.9% | RXF 393 renal; 100 µM -68.2% | SF-268 CNS; 100 µM -78.3% | SF-295 CNS; 100 µM -95.3% | SF-539 CNS; 100 µM -92.3% | UACC-257 melanoma; 100 µM -86.8% | M14 melanoma; 100 µM -54.4%

O=c1ccc2nc(-c3ccccn3)nn(-c3ccccc3)c-2c1
active: NCI-H522 lung; 10 µM unless noted -45% | COLO 205 colon; 10 µM unless noted -59.4% | K-562 leukemia; 10 µM unless noted -8.79% | MALME-3M melanoma; 10 µM unless noted -20.6%
inactive: NCI-H23 lung; 10 µM unless noted 89.5% | NCI-H226 lung; 10 µM unless noted 90.1% | NCI-H322M lung 102% | HOP-62 NSCLC; 10 µM unless noted 93.4% | NCI-H460 lung; 10 µM unless noted 109% | HOP-92 NSCLC; 10 µM unless noted 36.8% | A549/ATCC NSCLC; 10 µM unless noted 101% | 786-0 renal; 10 µM unless noted 53.6% | DU-145 prostate; 10 µM unless noted 91% | MDA-MB-231 breast; 10 µM unless noted 68.4% | RXF 393 renal; 10 µM unless noted 65% | SF-268 CNS; 10 µM unless noted 98% | SF-295 CNS; 10 µM unless noted 96.3% | SF-539 CNS; 10 µM unless noted 103% | UACC-257 melanoma; 10 µM unless noted 60.3% | M14 melanoma; 10 µM unless noted 90.3%

O=C(c1ccc(Nc2nccc(NCCCNc3ccnc4cc(Cl)ccc34)n2)cc1)N1CCCCC1
inactive: NCI-H23 lung; 10 µM unless noted 32.4% | NCI-H226 lung; 10 µM unless noted 84.9% | NCI-H322M lung 57.6% | HOP-62 NSCLC; 10 µM unless noted 57.5% | NCI-H460 lung; 10 µM unless noted 11.3% | HOP-92 NSCLC; 10 µM unless noted 64.3% | NCI-H522 lung; 10 µM unless noted 38.2% | A549/ATCC NSCLC; 10 µM unless noted 19.1% | 786-0 renal; 10 µM unless noted 32.9% | COLO 205 colon; 10 µM unless noted 27.2% | DU-145 prostate; 10 µM unless noted 39.1% | K-562 leukemia; 10 µM unless noted 18.8% | MALME-3M melanoma; 10 µM unless noted 17.2% | MDA-MB-231 breast; 10 µM unless noted 36.2% | RXF 393 renal; 10 µM unless noted 61% | SF-268 CNS; 10 µM unless noted 36.5% | SF-295 CNS; 10 µM unless noted 37.2% | SF-539 CNS; 10 µM unless noted 35.5% | UACC-257 melanoma; 10 µM unless noted 36.7% | M14 melanoma; 10 µM unless noted 35%
